# Measured values as given in the supplement of paper PMC3334620.
# Whole data set: some 33,000 sequences, median “E-score (-0.5 to 0.5)” near -0.016, cut for the highest 2% near 0.31. The full list was thinned out, with the highest values kept by preference.
# Biological target: Cst6 (UniProt P40535)
# Test: PBM E-score (8-mer binding enrichment) (E-score (-0.5 to 0.5)); higher = stronger / more preferred TF binding
# Conditions: protein concentration: 200 nM; construct: GST-DNA-binding domain
# Method in brief: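 Detection of bound protein used fluorescent anti-GST, with scans normalised by masliner. The proteins were GST-tagged yeast transcription factors applied at about 100-200 nM to universal all-10-mer Agilent arrays made double-stranded by primer extension. Each ungapped eight-base word, pooled with its reverse complement, was scored with an E-score from the Universal PBM Analysis Suite.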
# Sequence of UniProt P40535 (P40535 whole entry): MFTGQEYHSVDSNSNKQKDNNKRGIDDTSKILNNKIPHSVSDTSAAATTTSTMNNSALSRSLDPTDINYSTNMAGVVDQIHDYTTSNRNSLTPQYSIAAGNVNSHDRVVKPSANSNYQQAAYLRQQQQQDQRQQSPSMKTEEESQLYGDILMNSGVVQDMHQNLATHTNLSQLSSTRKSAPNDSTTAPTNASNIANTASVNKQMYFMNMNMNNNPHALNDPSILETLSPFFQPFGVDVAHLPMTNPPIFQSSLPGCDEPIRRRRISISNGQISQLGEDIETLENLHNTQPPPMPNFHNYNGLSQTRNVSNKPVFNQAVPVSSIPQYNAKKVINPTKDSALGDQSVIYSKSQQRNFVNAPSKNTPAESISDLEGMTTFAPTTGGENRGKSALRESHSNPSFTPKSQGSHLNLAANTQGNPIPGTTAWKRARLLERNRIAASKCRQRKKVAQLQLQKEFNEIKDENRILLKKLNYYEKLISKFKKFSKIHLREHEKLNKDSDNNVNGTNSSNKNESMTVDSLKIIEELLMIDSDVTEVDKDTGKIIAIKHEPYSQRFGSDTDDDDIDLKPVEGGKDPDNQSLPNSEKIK
row,Sequence,PBM E-score
1,ACTTTGAA,0.0348
2,AGTTGACC,-0.114
3,GTACGTAA,0.449
4,CGCGCCGA,0.137
5,TAGCAGAA,0.107
6,AGGTGACG,0.452
7,CCAGCTCC,-0.29
8,CAAACGCG,0.0743
9,AAGACGTC,0.28
10,TAACTGTA,0.032
11,GACGTCAC,0.495
12,TTAATTAA,0.0995
13,GCGGCACA,0.176
14,ACGATGAC,0.387
15,ATTTTTAA,0.293
16,AGAGATCA,-0.0737
17,GTGACATA,0.471
18,CGGGCGAC,-0.319
19,ATTTAATA,0.338
20,TGCTAGCA,0.0927
21,AAAATGAC,0.327
22,CAACGTTA,0.119
23,CCGTCAAC,0.0147
24,GTGTCAAC,0.0573
25,CGGATAAG,-0.118

row,Sequence,PBM E-score
1,TCTCGTCA,0.329
2,CAAAAAAA,0.32
3,GAATTCAC,0.0689
4,ATTTAAAA,0.258
5,ATTTGTTC,0.332
6,ATGTAATG,0.394
7,AGGCGGTA,-0.225
8,CTCGCATC,0.00499
9,CCTGATGC,0.0754
10,CACGGCAG,0.142
11,AATGATAA,0.347
12,AGGCGAAT,0.0491
13,CCGATAGA,-0.124
14,CAATTGTC,0.0392
15,GGATATCA,-0.0151
16,AATCATAG,0.189
17,AGGTCACG,0.0374
18,CTAAAGGC,0.0355
19,ATGATTAA,0.329
20,AATTTTAT,0.346
21,CAAATGAC,0.248
22,CAGTCATA,0.123
23,AGACAAGG,-0.181
24,CATATAAG,0.146
25,GTAGTGAC,0.332

row,Sequence,PBM E-score
1,CAATATAG,0.0707
2,ATGGCCCA,-0.0308
3,CGCCTCAG,0.00359
4,AGATCACT,0.181
5,AGTCTTCA,-0.0551
6,GGTAATTA,0.215
7,CATGATAA,0.155
8,AATTGCCC,-0.055
9,ATGGCGTG,0.113
10,AGACCGTC,-0.127
11,AGGTATAC,0.0822
12,GATCGTCA,0.294
13,GTCGTCAA,0.147
14,AGTTCCCG,-0.205
15,AGACATAA,0.0351
16,CCTAGCGA,-0.296
17,CATACGTA,0.383
18,TATACCGA,0.00086
19,GCCGGAGC,-0.249
20,ACGACAGA,-0.00441
21,ACTTAACT,0.0697
22,CTGACGTA,0.489
23,ACCGCAAC,0.0509
24,ACTAAAGC,0.0156
25,GGTTCTAC,-0.204

row,Sequence,PBM E-score
1,CACGAAAA,0.247
2,GGCACGTA,0.119
3,CAGGCTAC,-0.249
4,CCTGCTTA,-0.0696
5,TTCACCAA,0.124
6,CGCGTCAG,0.0126
7,AATACGGC,0.324
8,GAATATTA,0.188
9,GCTATGAC,0.332
10,AGTAATAA,0.302
11,ACGGCACA,0.327
12,AATACGGT,-0.0647
13,CGACATCA,0.411
14,GTAATTAA,0.188
15,ATGACAAG,0.134
16,ATGCCTCG,0.317
17,ACGTCAAC,0.484
18,CAGTTTTA,0.00126
19,CAGCGTGA,0.0151
20,ACGCCGCC,0.124
21,ATATATTA,0.336
22,ACTACCTA,0.0222
23,GCATTGTA,0.047
24,CCCTAGGA,-0.295
25,GCTAACAC,-0.00396

row,Sequence,PBM E-score
1,ATCATCCA,0.0994
2,ACTGACGG,0.105
3,AGCATCAT,0.251
4,TGATGACA,0.368
5,AACTGTGT,0.0284
6,CTAAGACA,0.0903
7,AGCCAGTG,-0.171
8,CTTCGTCA,0.336
9,AATATGTG,0.25
10,AATCACCC,-0.00614
11,TCAATCGA,0.249
12,AAACAAAT,0.192
13,CTAACTAG,0.0585
14,CTAATCAA,0.205
15,CACGCGGC,0.279
16,AGTCACAC,0.00702
17,ACGATCAA,0.135
18,CATCGCCA,0.0609
19,GGCCGTGA,0.14
20,AATGATCC,0.026
21,CTGATTAA,0.161
22,CACCGCAG,-0.116
23,ATCAATGA,0.35
24,AGGTTCGC,-0.315
25,AACAAGTT,0.0438

row,Sequence,PBM E-score
1,CCTCCTAG,-0.121
2,CAGACAGG,-0.15
3,ATAATTAG,0.223
4,GTTATGTA,0.165
5,GGAACGCA,-0.112
6,AACGGTTG,0.0747
7,GATGACGA,0.463
8,AGTAATTA,0.175
9,AAAGGCCA,-0.109
10,CGCCGCGC,0.357
11,ACGGCGTG,0.314
12,CTACCTAG,-0.231
13,CATATTAC,0.261
14,AGGCCCAC,-0.378
15,AATAATTA,0.325
16,ATCCCTCG,-0.263
17,ACCGACGA,-0.0237
18,CTTCGTCC,-0.155
19,CCCGTCAC,0.2
20,AACGCCGG,-0.138
21,CGTCACTC,0.445
22,TAATATGA,0.305
23,CGACATCC,-0.0566
24,GCGGAAAA,0.17
25,GTATTGAC,0.148

row,Sequence,PBM E-score
1,ATGTCTGG,-0.0099
2,ACTATATA,0.316
3,AACGTCTC,-0.0757
4,GAGCAGGA,-0.154
5,CATATGAG,0.0643
6,AAACGCCG,0.36
7,GCACGTCC,-0.0855
8,AAGCCTTA,-0.0547
9,ATTATATC,0.327
10,GCAGGAGA,-0.202
11,TACCAGAA,0.0986
12,CTAATTTC,0.128
13,AGTGCAGC,-0.108
14,GCTTAGAC,-0.195
15,CTTCGTAC,-0.193
16,TAGCGAGA,-0.0782
17,AAATGACC,0.102
18,ACTCGTGC,-0.103
19,CCCGCCGC,0.126
20,ATTGGCAG,-0.165
21,AAATTTAT,0.234
22,GAGATTAA,0.0823
23,ATTCGATC,0.153
24,AGTCAACC,-0.219
25,ATATATTG,0.109

row,Sequence,PBM E-score
1,TATGACCA,0.202
2,ATGATATG,0.269
3,GAAGCTGC,-0.117
4,AGATTACG,0.386
5,GCGCCGTA,0.384
6,CAGACGTC,0.113
7,AGACGCAA,0.0971
8,CCAAAAGA,0.207
9,GCTAGTAA,0.0344
10,CCGCGCGG,0.382
11,TCCCGTCA,0.0641
12,ATGAGGTG,0.174
13,AGTGGAGC,-0.165
14,CTAGATTC,-0.0987
15,CTTAATAA,0.155
16,CGGATGAC,0.321
17,ATCACGTC,0.286
18,CCGTCAGG,-0.107
19,AGGTAAGG,-0.132
20,CCGATAAA,0.0173
21,AATATGAC,0.35
22,TCTGGCCA,-0.0762
23,GGACGCAA,0.0196
24,CATACGTC,0.405
25,ACGAGTTA,0.0712

row,Sequence,PBM E-score
1,AGCGGCAT,0.273
2,ATCTATCA,0.128
3,CAATATCA,0.126
4,GAAACGCA,0.172
5,ACGTGCAG,0.0472
6,CGTTCTCC,-0.174
7,GCGTCAGA,0.313
8,GCGTAATA,0.296
9,CGCGCGGC,0.378
10,GTGCGTAA,0.192
11,GCGTAAAC,0.168
12,AACAAATA,0.242
13,ATACATCA,0.398
14,CCAAGATC,-0.12
15,GCAGTCGC,-0.0904
16,GTTACGAA,0.16
17,AGCCCCAC,-0.161
18,AATATTGT,0.306
19,ACCGTCAA,0.159
20,ACGTCGAA,0.112
21,ATGCGTCA,0.444
